TDP-43 yeast inh: inhibitors of TDP-43 toxicity in yeast | TDP-43 expressing yeast growth rescue, BacTiter-Glo, 24 h | Potency, µM (titrated, usually from 46.1 µM), usual class: activators | 1.8% of 410,000 active; note: nearly all actives have a fitted effect of over 50% in size
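Galactose-induced TDP-43 yeast, OD600=0.02, compound pinned; 24 hr, 30 deg C; BacTiter-Glo luminescence for growth. Inhibitors of TDP-43 toxicity read as activators.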
Abeta rescue: compounds reversing amyloid beta toxicity in yeast | yeast expressing A-beta42, growth rescue, OD600, 48 h; response scale: 0% DMSO, 100% iron-clioquinol control | Potency, µM (titrated, usually from 46.1 µM), hits mostly activators | AID 1347071 | 0.063% of 410,000 active; note: nearly all actives have a fitted effect of over 55% in size
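Yeast growth medium received pinned compounds, then yeast cells expressing toxic A-beta were added; plates incubated at 30 C for 48 hr. Growth read as absorbance at 600 nm, normalized to DMSO and equimolar FeCl3 plus clioquinol controls.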
FUS suppressor: suppressors of FUS proteinopathy in yeast; Potency, µM (titrated, usually from 76.6 µM), actives largely listed as activators; 0.24% of 390,000 active; S. cerevisiae FUS-expressing, growth rescue, OD600, 24 h; AID 1347120; note: nearly all actives have a fitted effect of over 55% in size
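Restored growth of FUS-toxic S. cerevisiae, read as 600 nm absorbance after 24 h at 30C in galactose medium (starting OD 0.005). Controls CP55940 and DMSO.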
aSyn yeast inh: inhibitors of alpha-synuclein toxicity in yeast | 0.14% of 370,000 active | Potency, µM (titrated, usually from 46.1 µM), usual class: activators | Yeast expressing alpha-synuclein, growth rescue, BacTiter-Glo, 24 h; note: nearly all actives have a fitted effect of over 65% in size
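Readout is rescue of growth in alpha-synuclein-expressing yeast, so inhibitors of toxicity appear as activators. Growth after 24 hr at 30 deg C in galactose medium is quantified by luminescence.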
Hits are given with their value; i = inactive; ? = inconclusive; nt = no result shown; [ ] = another dose, or the depositor's remark. Shown are actives, neighbours in structure and some others; about 2.1% of the full set was active somewhere. Calls come from the whole dose curve; as a rule, active = well fitted curve in the direction sought with a large enough effect; inconclusive = small, poorly fitted or top-dose-only effect, or another doubt; inactive = no such curve, though single readings can be large; an effect the other way counts as inactive or inconclusive.

SMILES | TDP-43 yeast inh | Abeta rescue | FUS suppressor | aSyn yeast inh
Cc1ccc(C)n1NC(=O)c1ccc(O)cc1 | i | i | i | i
CN1C(=O)c2cc(NC(=O)Nc3ccccc3F)ccc2OC[C@H]2O[C@@H](CC(=O)NCc3ccc(-c4ccccc4)cc3)CC[C@@H]21 | nt | nt | i | nt
O=C1N[C@@H](Cc2c[nH]c3ccccc23)COC(=O)[C@@H](Cc2ccc(F)cc2)C/C=C\C[C@H]1CC(=O)N(CCO)Cc1ccccc1 | i | i | ? | i
COc1ccccc1-c1oc2ccccc2c1C#CC(C)(C)O | 16µM | i | i | i
Cn1c(COc2ccc(Cl)cc2)nnc1SCc1ncc(-c2ccccc2)o1 | 22µM | i | ? | ?
Brc1ccccc1-c1nnc(-c2cccnc2)o1 | 16µM | i | i | i
COc1cccc(N2CCN(C(=O)c3cccc(NC(=O)c4nsc5ccccc45)c3)CC2)c1 | ? | i | i | nt
COc1ccc(-c2cn3nc(N4CCC(C(=O)Nc5ccc(C)cc5)CC4)sc3n2)cc1 | i | i | i | nt
COc1ccccc1NC(=S)NC(=O)C1CC1 | ? | i | nt | i
COC(=O)[C@]12C=CCN1[C@@H](c1ccc(Cl)cc1)c1c(c3ccccc3n1S(=O)(=O)c1ccc(C)cc1)C2 | nt | nt | i | nt
CCOC(=O)c1c(C)[nH]c(C)c1S(=O)(=O)N1CCCC(C(=O)NCc2cccc(OC)c2)C1 (configuration not stated) | i | i | i | nt
C=CCC[C@H](Cc1ccc(F)cc1)C(=O)OC[C@@H](C)NC(=O)[C@@H](CC=C)CC(=O)N[C@H](CO)Cc1ccccc1 | i | i | 25.1µM | i
c1ccc(-c2c[nH]c3ccc(OCc4ccc5ccccc5n4)c(-c4ccccc4)c23)cc1 | nt | nt | i | nt
CCCCN1C(=O)C(CC(=O)NCCCCc2ccccc2)CC(C(=O)N2CCOCC2)=C1C (configuration not stated) | i | i | i | 20µM
CCN(CC)CCCNC(=O)c1ccc2c(c1)NC(=O)C(CS(=O)(=O)Cc1ccc(F)cc1Cl)N2 (configuration not stated) | i | i | 25µM | nt
Cn1c2ccccc2c(=O)c2ccc(F)cc21 | i | i | i | 14.1µM
CCN1CCN(C(=O)c2cnn(-c3ccc(F)cc3)c2-n2cccc2)CC1 | i | i | i | i
Cc1ccc2nc(NC(=O)CSc3nccn3Cc3ccccc3)sc2c1 | ? | ? | i | ?
CC1=NNC(=O)/C1=C\c1cn(-c2ccccc2)nc1-c1ccc(Cl)cc1 | 10µM | i | nt | i
C#CCOc1c(Br)cc(C2C(C(=O)OC)=C(C)NC3=C2C(=O)c2ccccc23)cc1OCC (configuration not stated) | i | i | i | nt
NC(=S)N=Nc1c(O)n(Cc2ccccc2)c2ccccc12 | i | i | i | i
COc1ccc(N2CCN(C(=O)Cn3ncc4c3-c3cc(C)ccc3OC4)CC2)cc1 | i | i | i | nt
Cc1ccc(-c2nonc2NC(=O)c2ccco2)cc1 | 25.1µM | nt | i | i
C=CCNc1nc(N)c([N+](=O)[O-])c(Nc2ccccc2OC)n1 | 15.8µM | i | i | i
Cc1noc(-c2ccccc2OCC(=O)Nc2ccccc2[N+](=O)[O-])n1 | 20µM | i | i | nt
SMILES | TDP-43 yeast inh | Abeta rescue | FUS suppressor | aSyn yeast inh
CCOc1ccc(S(=O)(=O)N2CCN(c3nc(-c4ccccc4)nc4ccccc34)CC2)cc1 | nt | nt | nt | i
O=C(NCCc1cccs1)c1ccc(Cn2c(SCc3ccc(F)cc3)nc3cccnc32)cc1 | i | i | i | nt
COC(=O)[C@]12C[C@H](CC(=O)NCc3cccc4ccccc34)C(=O)N(CCc3ccc(OC)c(OC)c3)C1=C[C@H](C(C)C)O[C@@H]2C1CC1 | nt | nt | 13µM | nt
N/C(=N\OC(=O)c1ccc2ccccc2c1)c1ccc(Br)cc1 | i | i | i | i
CCn1c2ccccc2c2cc(CN3CCN(Cc4ccccc4Cl)CC3)ccc21 | i | i | i | nt
CCOC(=O)c1cccc(Nc2nc(C(=O)OCC)nc3ccccc23)c1 | i[9.22 µM] | i | i | nt
N/C(=N\OC(=O)/C=C/c1ccccc1)c1ccccc1 | 18µM | i | i | i
COc1ccc(C(=O)/C=C/c2ccc3c(c2)OCCO3)cc1 | 20µM | i | i | i
Cc1ccc(C(=O)Nc2nc(C(C)(C)C)cs2)s1 | 14µM | i | i | i
Cc1cccc(N(C)c2nc3ccc(C)cc3n3nnnc23)c1 | i | i | i | nt
O=C(NC(=S)NC1CCCCCC1)c1cncc(Br)c1 | 16µM | ? | nt | i
O=C(N[C@H]1C/C=C\C[C@@H](CC(=O)N(CCO)Cc2ccccc2)C(=O)N[C@H](Cc2c[nH]c3ccccc23)COC1=O)OCC1c2ccccc2-c2ccccc21 | i | i | 20µM | i
CC(C)c1ccc(NC(=O)COC(=O)[C@@H]2CCCN2C(=O)c2cccs2)cc1 | 35µM | i | ? | i
CC1CCc2c(sc(NC(=O)C3CCCO3)c2C#N)C1 (configuration not stated) | i | i | i | i
CC(=O)Nc1ccc(C(=O)N2c3ccccc3N=C(c3ccc4c(c3)OCO4)C2C(=O)NCc2ccccc2)cc1 (configuration not stated) | i | i | 12.6µM | i
COc1cc2c(C(=O)N3CCN(c4cccc(C(F)(F)F)c4)CC3)cn(CC(C)C)c(=O)c2cc1OC | ? | i | 22µM | nt
Cc1ccc(NC(=O)CSc2ccc(-c3cccs3)nn2)cc1Cl | i | i | i | nt
Cc1ccc2nc(-c3ccc(NC(=O)CSc4nnc(Cc5cccs5)n4C)cc3)sc2c1 | nt | nt | i | nt
CCc1cc2ccc(C)cc2nc1SCC(=O)N1CCN(C(=O)c2ccco2)CC1 | 14µM | i | nt | i
COc1cc(-c2coc3c(C(=O)NCc4ccccc4)cccc23)ccc1O | 13µM | i | ? | i
Cc1c(C(=O)NCc2ccc3c(c2)OCO3)oc2ccccc12 | 15.8µM | i | i | i
CCn1cc(/C=C(\NC(=O)c2ccc(C)cc2)C(=O)NCCCn2ccnc2)c2ccccc21 | i | i | i | i
N/C(=N\OC(=O)/C=C/c1ccccc1)c1ccc(Cl)cc1 | ? | i | i | i
COC(=O)[C@]12C[C@H](CC(=O)NCC3CCCCC3)C(=O)N(Cc3cccc4ccccc34)C1=C[C@H](C(C)(C)C)O[C@@H]2C | nt | nt | i | nt
Cc1cccc(NC(=O)CN2C(=O)N/C(=C/c3ccc(C)s3)C2=O)c1 | i | i | nt | i
SMILES | TDP-43 yeast inh | Abeta rescue | FUS suppressor | aSyn yeast inh
CCc1ccc(C(=O)c2cn(Cc3ccc(F)cc3)c3cc(OC)c(OC)cc3c2=O)cc1 | ? | i | 35µM | nt
CC(=O)C(C(c1ccccc1)c1c[nH]c2ccccc12)[N+](=O)[O-] (configuration not stated) | 12.6µM | ? | i | ?
CC(=O)Nc1ccc(C(=O)OCC(=O)c2ccc(S(=O)(=O)N3CCCCC3)cc2)cc1 | i | i | 7.94µM | i
CCOC(=O)c1[nH]c(C)c(CCC(=O)NCc2ccc(OCC)cc2)c1C | i[9.22 µM] | i | i | nt
COc1cc(/C=C/c2ccnc3ccccc23)ccc1N(C)C | nt | nt | nt | i
Cc1ccccc1Nc1ncnc2c1cnn2C | i | i | i | i
Cc1cc(C=O)c(C)c2c1[nH]c1ccccc12 | i | i | nt | i
Cc1cc(C(=O)C(C)Sc2cccc[n+]2[O-])c(C)n1-c1ccc(Cl)cc1 (configuration not stated) | ? | i | i | 2.8µM
Cc1ccc(-c2cnc3c(Nc4cccc(OC(F)(F)C(F)F)c4)nccn23)cc1 | i | i | i | i
Cc1cccc(N(C)c2nc3ccc(C)cc3n3cnnc23)c1 | 13µM | i | i | nt

Screens (PubChem BioAssay)
